Screening data (PubChem BioAssay)
This is a sample that favours compounds with a hit; in the whole collection about 2.4% have one here.
MEKK3 PB1 HTS = MEKK3-MEK5 PB1 interaction, increase or decrease | AID 1529 | 1.4% of 290,000 active | Q99759 | bead-based flow cytometry, Alexa488-MEK5 binding to MEKK3; actives lie on both sides; 0 = blocked by unlabeled MEK5, 100 = vehicle | binding response (% of control), % at 10 µM;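 active means binding response more than 3 SD above or below the average of its plate-row segment, actives on both sides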;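 further: Alexa488 bead fluorescence after subtracting the streptavidin-only scavenger bead signal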
Target sequence (Q99759 whole entry, looked up): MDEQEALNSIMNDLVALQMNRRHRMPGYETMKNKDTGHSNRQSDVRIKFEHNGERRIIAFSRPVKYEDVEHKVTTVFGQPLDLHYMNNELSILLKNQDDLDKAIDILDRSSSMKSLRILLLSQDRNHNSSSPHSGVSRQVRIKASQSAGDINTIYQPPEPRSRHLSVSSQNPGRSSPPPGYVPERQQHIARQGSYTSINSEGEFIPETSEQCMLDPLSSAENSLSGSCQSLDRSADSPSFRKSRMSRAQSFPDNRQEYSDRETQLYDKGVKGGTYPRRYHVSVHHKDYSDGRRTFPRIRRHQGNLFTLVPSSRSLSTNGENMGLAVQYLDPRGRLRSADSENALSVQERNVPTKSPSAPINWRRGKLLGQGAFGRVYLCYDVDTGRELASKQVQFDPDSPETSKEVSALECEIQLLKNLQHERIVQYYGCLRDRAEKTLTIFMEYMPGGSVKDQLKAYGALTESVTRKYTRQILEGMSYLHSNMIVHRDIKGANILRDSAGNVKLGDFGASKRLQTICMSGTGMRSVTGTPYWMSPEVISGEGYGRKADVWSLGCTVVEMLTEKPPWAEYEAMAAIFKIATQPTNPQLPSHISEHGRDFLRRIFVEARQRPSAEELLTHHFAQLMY
MEKK2 mut-MEK5 = signal of MEK5 binding to mutant human MEKK2 PB1 domain; percent response, % at 10 µM; 0.35% of 290,000 active; AID 1530; bead flow cytometry, Alexa488-MEK5 binding to MEKK2 mutant; in the data active means percent response above about 24%, passing the limit was not always enough
MEKK2wt PB1 HTS = raises or lowers MEK5 binding to wildtype human MEKK2 PB1 domain; bead flow cytometry, Alexa488-MEK5 binding to MEKK2 WT; actives lie on both sides; 1.1% of 290,000 active; binding response (% of control), % at 10 µM; in the data active means binding response below about 67% or above about 130%
Arbovirus anti = antivirals against arbovirus infection; arbovirus infection cell-based antiviral screen; inhibition, % at 10 µM; 0.37% of 200,000 active; in the data active means inhibition above about 30%
Pf gametocyte = inhibitors of late stage P. falciparum gametocyte viability. 0.065% of 150,000 active. inhibition, % at 10.9 µM. AID 743093. P. falciparum stage V gametocytes, ATP luminescence, 24 h;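 active means inhibition above the mean plus 3 SD of compounds within the control limits, set per campaign, cut at about 38% in these data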;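 further: 0% = DMSO wells and 100% = medium only without gametocytes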
MEKK2wt confirm = raises or lowers MEK5 binding to wildtype human MEKK2, retest; 2.4% of 5,900 active; shares compounds with MEKK3 PB1 HTS; binding response (% of control), % at 10 µM; bead flow cytometry, Alexa488-MEK5 binding to MEKK2 WT; actives lie on both sides; in the data active means binding response below about 16% or above about 210%; inactive means in between
MEKK2mut confirm = signal of MEK5 binding to mutant human MEKK2, retest. shares compounds with MEKK3 PB1 HTS. percent response, % at 10 µM. 2% of 5,900 active. bead flow cytometry, Alexa488-MEK5 binding to MEKK2 mutant. AID 1893; in the data active means percent response mostly above about 71%, no sharp cut-off; inactive means mostly below about 38%;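 further: higher means compound restores mutant binding toward wildtype level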
MEKK3 confirm = MEKK3-MEK5 PB1 inhibition, single concentration confirmation | shares compounds with MEKK3 PB1 HTS | binding response (% of control), % at 10 µM | bead flow cytometry, Alexa488-MEK5 binding to MEKK3; hits give low values | 1.8% of 5,900 active;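 active means binding response below 72% of control, or above a set upper limit, though filed actives all read lower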;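 further: 100% = DMSO only wells and 0% = binding blocked by excess unlabeled MEK5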
Active calls of the source: *; · = not tested or not shown; [ ] = remark or other dose.

SMILES	MEKK3 PB1 HTS	MEKK2 mut-MEK5	MEKK2wt PB1 HTS	Arbovirus anti	Pf gametocyte	MEKK2wt confirm	MEKK2mut confirm	MEKK3 confirm
CN(C)/C=C1/C=C(C=O)OC1=O	103	8	102	·	8	·	·	·
O=C(Nc1cccc(C(=O)N2CCN(Cc3ccccc3)CC2)c1)c1ccccc1	93	-3	91	-7	·	·	·	·
CC(C)(C)C(=O)N1N=C(c2cccc(NS(C)(=O)=O)c2)CC1c1cccs1 (centres undefined)	102	-12	89	8	-11	·	·	·
O=C(NC1CCCCC1)C(c1cccnc1)N(C(=O)c1csnn1)c1ccc(F)cc1 (centres undefined)	101	-3	98	·	·	·	·	·
C#CCOCCOCCOCCNc1nc(N2CCN(C(=O)[C@H](Cc3ccc(O)cc3)n3cc([C@@H](N)CC(C)C)nn3)CC2)nc(N2CCN(C(=O)[C@H](Cc3ccc(O)cc3)n3cc([C@@H](N)CC(C)C)nn3)CC2)n1	96	69*	188*	-4	·	227*	95*	113
COc1cccc2c(=O)c(C/C=C(/C)Cl)c(C)[nH]c12	79*[inhibitor]	-8	88	6	·	104	5	102
COc1cccc(-n2c(C)n[nH]c2=O)c1	3.0*[inhibitor]	-14	3.0*[inhibitor]	3	-19	102	5	100
CCCC1=NN2C(=N)/C(=C\c3cc(C)n(Cc4ccccc4)c3C)C(=O)N=C2S1	104	7	106	·	0	·	·	·
CN(CCO)c1cc(N2CCC3(CC2)OCCO3)c2nonc2c1[N+](=O)[O-]	74*[inhibitor]	-1	105	-1	-27	98	-2	100
CNS(=O)(=O)c1ccc2c(c1)NC(=O)C1CCCN21 (centres undefined)	153*	0	110	-7	-17	103	3	101
C#CCOCCOCCOCCNc1nc(N2CCN(C(=O)[C@H](C)n3cc(CCCN=C(N)N)nn3)CC2)nc(N2CCN(C(=O)[C@H](CCCCN)n3cc(CCCC)nn3)CC2)n1	110	-1	110	0	·	·	·	·
CCc1cc(=O)oc2cc(C)cc(OCC(C)=O)c12	102	7	101	·	10	·	·	·
COc1ccc(-n2c(=S)[nH]c3cc(C(=O)Nc4ccccc4OC)ccc3c2=O)c(OC)c1	91	-7	82	·	·	·	·	·
Cc1cc(C)c2[nH]c(C(=O)N3CCC(n4nccc4NC(=O)C4CC4)CC3)c(C)c2c1	95	-4	95	·	·	·	·	·
Cc1c(N2C(=O)C(=O)/C(=C(/O)c3ccc(Cl)cc3)C2c2ccccc2)c(=O)n(-c2ccccc2)n1C (centres undefined)	135*	0	105	-7	·	97	-5	96
O=C(O)C12CC3CC(C1)CC(n1ncc(N4CCN(c5ccccc5)CC4)c(Cl)c1=O)(C3)C2	145*	-1	102	1	·	106	2	104
C/C(=N\NC(=O)C1CC1)c1ccc2c(c1)OCCO2	4.0*[inhibitor]	-46	6.0*[inhibitor]	3	11	109	7	105
CC1CCN(Cc2nnc(-c3cccc(Br)c3)o2)CC1	106	4	106	·	·	·	·	·
Cc1cccc(-n2c(SCC(=O)N3CC(=O)Nc4ccccc43)nc3ccccc3c2=O)c1	121	0	110	3	3	·	·	·
CCOc1cc(/C=C2\CCCC(C(=O)C(F)(F)F)=C2O)ccc1O	89	-4	90	8	-13	·	·	·
O=C(N=Nc1c(O)[nH]c2ccc(Br)cc12)c1cc(-c2cccs2)nc2ccccc12	101	0	98	-13	1	·	·	·
CCOC(=O)N1CCN(CC(=O)Nc2cc(OC)c(OC)cc2C#N)CC1	100	5	100	4	12	·	·	·
CN(C)CCN1C(=O)c2oc3ccccc3c(=O)c2C1c1ccc(F)cc1 (centres undefined)	2.0*[inhibitor]	-26	-1.0*[inhibitor]	-2	5	110	14	105
c1ccc(CN2CCN(CCCNc3ccc4nnc(-c5ccccc5)n4n3)CC2)cc1	114	24*	132	-6	·	161	38	111
Cc1nc(-c2ccccn2)nc(SCC(=O)N2CCOCC2)c1Cl	129*	29	114	·	-20	102	-3	105
SMILES	MEKK3 PB1 HTS	MEKK2 mut-MEK5	MEKK2wt PB1 HTS	Arbovirus anti	Pf gametocyte	MEKK2wt confirm	MEKK2mut confirm	MEKK3 confirm
CCOP(=O)(OCC)C(Nc1ccccn1)c1ccccc1 (centres undefined)	135*	1	108	7	·	91	-14	94
Cc1ccc(-c2nn3c(C)nnc3s2)cc1NCc1c(F)cccc1Cl	50*[inhibitor]	-42	50*[inhibitor]	-16	·	91	-13	97
CCN1c2ccccc2NC2C1C(C(C)=O)C(=O)N2c1ccc(Cl)cc1 (centres undefined)	93	73*	59*	11	·	101	-2	102
CSCCC(NC(=O)COc1ccccc1)C(=O)NCC1COc2ccccc2O1 (centres undefined)	100	3	102	·	·	·	·	·
CCC1(C)Cc2c(C#N)c(N)n(-c3ccccc3)c(=S)c2CO1 (centres undefined)	103	-1	98	2	6	·	·	·
Cc1ccc(Cn2nnc3c(=O)[nH]c(C4CCN(S(=O)(=O)c5ccccc5F)CC4)nc32)cc1	101	2	101	·	·	·	·	·
O=C(CN1C(=O)/C(=C\c2ccc(F)cc2)Oc2ccccc21)N1CCN(c2ccccn2)CC1	107	3	106	-12	8	·	·	·
O=C(O)c1ccc(CP(=O)(c2ccccc2)c2ccccc2)cc1	122*	11	123	·	10	105	5	105
CN(Cc1ccccc1)S(=O)(=O)c1ccc2c(c1)n(C)c(=O)c(=O)n2C	130*	32	120	·	16	97	0	97
CN(C)c1ccc(/C=C/C(=O)c2cccc(Br)c2)cc1	93	-1	63*[inhibitor]	-3	-21	67	-21	92
COc1ccc2cc3c(N)nn(C(=O)c4ccc(Cl)c([N+](=O)[O-])c4)c3nc2c1	104	-2	89	28	10	·	·	·
